Results filed as inconclusive are left out. Activity calls are given as the source filed them. How the source made its calls: active means hit-call score of the fitted dose curve at least 0.9, where 1 is the maximum; inconclusive means response in the unintended direction; inactive means score below 0.9.
Assay: ACEA_ER_80hr: ACEA Biosciences xCELLigence Real-Time Cell Analysis on Estrogen Receptor Agonism for Proliferation (AID 2282667)
Conditions: T47D proliferation, impedance (xCELLigence), 80 h
In short: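 Real-time impedance growth kinetics of human T-47D breast cells read 80 h after dosing, gain-of-signal fitted relative to DMSO. Compounds: 1:4 serial series, top final concentration 100 uM, n = 2.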

Row | SMILES | outcome | AC50
1 | CC(=[OH+])/C=C(/C)[O-].CC(=[OH+])/C=C(/C)[O-].CC(=[OH+])/C=C(/C)[O-].[Fe] | inactive | –
2 | CCOP(=S)(OCC)Oc1ccc(S(C)=O)cc1 (stereo not drawn) | inactive | –
3 | CC(C)C1CCC(Cc2ccc(Cl)cc2)C1(O)Cn1cncn1 (stereo not drawn) | inactive | –
4 | O=C1CCCN1 | inactive | –
5 | COc1ccc(C(O)(c2cncnc2)C2CC2)cc1 (stereo not drawn) | inactive | –
6 | O=C/C=C/c1ccccc1 | inactive | –
7 | Nc1ccc(N=Nc2ccc(-c3ccc(N=Nc4c(S(=O)(=O)O)cc5cc(S(=O)(=O)O)c(N=Nc6ccccc6)c(O)c5c4N)cc3)cc2)c(N)c1 | inactive | –
8 | O=C(CCl)CCl | inactive | –
9 | CCC[CH2][Sn]([Cl])([Cl])[Cl] | inactive | –
10 | C=CC#N | inactive | –
11 | ClC1=C(Cl)[C@]2(Cl)[C@@H]3[C@@H](Cl)[C@@H](Cl)C[C@@H]3[C@@]1(Cl)C2(Cl)Cl | inactive | –
12 | COc1cccc(C=O)c1 | inactive | –
13 | COc1ccc(OC)c(C=O)c1 | inactive | –
14 | CC(C#N)CCC#N (stereo not drawn) | inactive | –
15 | CCC1(c2ccc(N)cc2)CCC(=O)NC1=O (stereo not drawn) | inactive | –
16 | CC(C)OC(=O)Nc1ccccc1 | inactive | –
17 | CCOP(OCC)OCC | inactive | –

Row | SMILES | outcome | AC50
18 | Clc1ccc(COC(Cn2ccnc2)c2ccc(Cl)cc2Cl)cc1 (stereo not drawn) | inactive | –
19 | O=CC=O | inactive | –
20 | CC1(C)Cc2cccc(O)c2O1 | inactive | –
21 | O=C(NCO)NCO | inactive | –
22 | COP(=O)(OC)OC | inactive | –
23 | C=CC(=O)N(C)C | inactive | –
24 | COP(=S)(OC)Oc1c(Cl)cc(C)cc1Cl | inactive | –
25 | C1CCC(NC2CCCCC2)CC1 | inactive | –
26 | CC(C)c1ccc(CO)cc1 | inactive | –
27 | Cc1cc(Cl)ccc1O[C@H](C)C(=O)O | inactive | –
28 | COc1cc(OC)nc(NC(=O)NS(=O)(=O)c2ncccc2C(=O)N(C)C)n1 | inactive | –
29 | CC(=O)C(Cl)C(=O)N(C)C (stereo not drawn) | – | 0.272 µM (active)
30 | C(=NC1CCCCC1)=NC1CCCCC1 | inactive | –
31 | Nc1ccc(-c2ccc(N)c(Cl)c2)cc1Cl | inactive | –
32 | CC(=O)C=C(C)C | – | 10.8 µM (active)
33 | COC[C@H](C)N(C(=O)CCl)c1c(C)csc1C | inactive | –

Reference: PubChem BioAssay (EPA / NIEHS)
